We go through 33 compounds from paper PMC4102417.

Molecules are shown by their SMILES.

This assay deals with murine 3T3 fibroblasts. The assay is described as follows: primary screen, percent viability or growth; higher = less effect of the substance. How it is done: Similarly, for measuring the cytotoxicity concentration (CC50) for 3T3 fibroblast cells, cultures were incubated with drugs for 72 hours and developed using Alamar Blue (Alamar Biosciences Inc, Sacramento, CA) as previously described.
Consider `O=c1c(-c2ccc(O)cc2)coc2cc(O)cc(O)c12`, for which the “Mammalian (3T3) cell % growth at 10 uM” value was 100%. Consider `O=C(/C=C(/O)c1ccccc1)c1ccccc1O`, for which the “Mammalian (3T3) cell % growth at 10 uM” value is recorded as 100%.

With `COC(=O)CC1C2(C)CC34OC5(C)OC6(C7/C(=C(\OC)C(C)C)C(=O)OC(c8ccoc8)C7(C)C(OC(=O)C(C)C)C(OC)C6(O5)C13C)C(OC)C4(OC)C2OC(C)=O` (stereo not drawn), the “Mammalian (3T3) cell % growth at 10 uM” value is given as 53.4%. With `Cc1coc2c1C(=O)C(=O)c1c-2ccc2c1CCCC2(C)C`, the “Mammalian (3T3) cell % growth at 10 uM” value was 44.3%. For the compound `C=C1C(=O)O[C@H]2[C@H]1CC/C(C)=C/CC[C@@]1(C)O[C@@H]21`, the “Mammalian (3T3) cell % growth at 10 uM” value is given as 0.7%.

Turning to `COc1c2c(cc3occ(-c4ccc5c(c4)OCO5)c(=O)c13)OC(C)(C)C=C2`, the “Mammalian (3T3) cell % growth at 10 uM” value amounted to 68.2%. `Clc1ccccc1C(c1ccccc1)(c1ccccc1)n1ccnc1`: the “Mammalian (3T3) cell % growth at 10 uM” value was 100%. Consider `CN1CCCC(n2nc(Cc3ccc(Cl)cc3)c3ccccc3c2=O)CC1.Cl` (stereo not drawn), for which the “Mammalian (3T3) cell % growth at 10 uM” value is 95.1%.

With `O=c1cc(-c2ccccc2)oc2cc(O)cc(O)c12`, the “Mammalian (3T3) cell % growth at 10 uM” value amounted to 43%. `CCC(=C(c1ccccc1)c1ccc(OCCN(C)C)cc1)c1ccccc1`: the “Mammalian (3T3) cell % growth at 10 uM” value was determined as 97%. With `c1ccc(-c2ccc(C(c3ccccc3)n3ccnc3)cc2)cc1` (stereo not drawn) the figure was 93.6%; with `CC12C=CC(=O)C=C1CCC1C2CCC2(C)C(=O)CCC12` (stereo not drawn), 72.1%. On to `CN(C)C(=S)SSC(=S)N(C)C`, for which the “Mammalian (3T3) cell % growth at 10 uM” value is on record as 0.3%. In the case of `CC(=O)OC1CC2C(C)(C)C(=O)C=CC2(C)C2CCC3(C)C(=CC(=O)OC3c3ccoc3)C12C` (stereo not drawn), the “Mammalian (3T3) cell % growth at 10 uM” value was found to be 56.1%. As to `C=C1c2c(Cl)ccc(O)c2C(O)=C2C(=O)[C@]3(O)C(=O)/C(=C(/N)O)C(=O)[C@@H](N(C)C)[C@@H]3[C@@H](O)[C@H]12.O=C(O)c1cc(S(=O)(=O)O)ccc1O`, the “Mammalian (3T3) cell % growth at 10 uM” value came out at 60.9%. On to `COc1ccc(-c2cc(=O)c3c(O)cc(O)cc3o2)cc1`, for which the “Mammalian (3T3) cell % growth at 10 uM” value is reported as 77.4%. With `CN1CCCC1CCOC(C)(c1ccccc1)c1ccc(Cl)cc1` (stereo not drawn), the “Mammalian (3T3) cell % growth at 10 uM” value is recorded as 93.2%.

As to `CC1(C)C=CC(=O)C2(C)C1CC(=O)C1(C)C2CCC2(C)C(c3ccoc3)OC(=O)C3OC321` (stereo not drawn), the “Mammalian (3T3) cell % growth at 10 uM” value was 100%. As to `O=C1C=CC(=O)c2c(O)cccc21`, the “Mammalian (3T3) cell % growth at 10 uM” value is on record as 66.4%. With `C[C@H]1CC[C@]2(NC1)O[C@H]1C[C@H]3[C@@H]4CC[C@H]5C[C@@H](O[C@@H]6O[C@H](CO)[C@H](O[C@@H]7O[C@H](CO)[C@@H](O)[C@H](O[C@@H]8OC[C@@H](O)[C@H](O)[C@H]8O)[C@H]7O[C@@H]7O[C@H](CO)[C@@H](O)[C@H](O)[C@H]7O)[C@H](O)[C@H]6O)CC[C@]5(C)[C@H]4CC[C@]3(C)[C@H]1[C@@H]2C` the figure was 0.1%; with `CCN(CCCCOC(=O)c1ccc(OC)c(OC)c1)C(C)Cc1ccc(OC)cc1` (stereo not drawn), 92.3%. With `COc1cc([C@@H]2c3cc4c(cc3[C@@H](O[C@@H]3O[C@@H]5CO[C@@H](c6cccs6)O[C@H]5[C@H](O)[C@H]3O)[C@H]3COC(=O)[C@H]23)OCO4)cc(OC)c1O` the figure was 50.4%; with `CCCCCCc1ccc(O)cc1O.Nc1c2ccccc2nc2ccccc12`, 53.7%; with `O=C(/C=C/c1ccc(O)c(O)c1)OCCc1ccccc1`, 1.4%.

In the case of `Cc1cc2nc3c(=O)[nH]c(=O)nc-3n(C[C@H](O)[C@H](O)[C@H](O)CO)c2cc1C`, the “Mammalian (3T3) cell % growth at 10 uM” value is reported as 0.9%.

Turning to `COC(=O)C1(C)CCC2(C)CCC3(C)C4=CC=C5C(=CC(=O)C(O)=C5C)C4(C)CCC3(C)C2C1` (stereo not drawn), the “Mammalian (3T3) cell % growth at 10 uM” value is listed as 0.6%.

For the compound `Clc1ccc(C(OCCN2CCCCC2)c2ccccc2)cc1` (stereo not drawn), the “Mammalian (3T3) cell % growth at 10 uM” value came out at 100%. On to `CC1=CC(=O)C2C(C)(C)CCCC2(C)C1(O)CCc1ccoc1` (stereo not drawn), for which the “Mammalian (3T3) cell % growth at 10 uM” value came to 75.8%. Take `C=C1C(=O)C23C(O)C1CCC2C12COC3(O)C(O)C1C(C)(C)CCC2O` (stereo not drawn): the “Mammalian (3T3) cell % growth at 10 uM” value turned out to be 0.2%. On to `O=C(O)CC[N+](=O)[O-]`, for which the “Mammalian (3T3) cell % growth at 10 uM” value worked out at 88.6%. For `COc1cc2nc(N3CCN(C(=O)c4ccco4)CC3)nc(N)c2cc1OC.Cl`, the “Mammalian (3T3) cell % growth at 10 uM” value is 70.7%. Take `CC(C)=CCc1c2c(c3occ(-c4ccc(O)c(O)c4)c(=O)c3c1O)C=CC(C)(C)O2`: the “Mammalian (3T3) cell % growth at 10 uM” value is on record as 4.1%. On to `COc1ccc(Cc2nccc3cc(OC)c(OC)cc23)cc1OC.Cl`, for which the “Mammalian (3T3) cell % growth at 10 uM” value is recorded as 93.1%.
